Assay results: ChEMBL document CHEMBL1961873, “Compounds: GSK PKIS; Assays: Nanosyn kinase panel” (2012)

Tests used:
[1] = target: T1, Ephrin type-B receptor 2 (Homo sapiens) (UniProt P29323); settings: at 1 µM
T1 sequence (whole entry): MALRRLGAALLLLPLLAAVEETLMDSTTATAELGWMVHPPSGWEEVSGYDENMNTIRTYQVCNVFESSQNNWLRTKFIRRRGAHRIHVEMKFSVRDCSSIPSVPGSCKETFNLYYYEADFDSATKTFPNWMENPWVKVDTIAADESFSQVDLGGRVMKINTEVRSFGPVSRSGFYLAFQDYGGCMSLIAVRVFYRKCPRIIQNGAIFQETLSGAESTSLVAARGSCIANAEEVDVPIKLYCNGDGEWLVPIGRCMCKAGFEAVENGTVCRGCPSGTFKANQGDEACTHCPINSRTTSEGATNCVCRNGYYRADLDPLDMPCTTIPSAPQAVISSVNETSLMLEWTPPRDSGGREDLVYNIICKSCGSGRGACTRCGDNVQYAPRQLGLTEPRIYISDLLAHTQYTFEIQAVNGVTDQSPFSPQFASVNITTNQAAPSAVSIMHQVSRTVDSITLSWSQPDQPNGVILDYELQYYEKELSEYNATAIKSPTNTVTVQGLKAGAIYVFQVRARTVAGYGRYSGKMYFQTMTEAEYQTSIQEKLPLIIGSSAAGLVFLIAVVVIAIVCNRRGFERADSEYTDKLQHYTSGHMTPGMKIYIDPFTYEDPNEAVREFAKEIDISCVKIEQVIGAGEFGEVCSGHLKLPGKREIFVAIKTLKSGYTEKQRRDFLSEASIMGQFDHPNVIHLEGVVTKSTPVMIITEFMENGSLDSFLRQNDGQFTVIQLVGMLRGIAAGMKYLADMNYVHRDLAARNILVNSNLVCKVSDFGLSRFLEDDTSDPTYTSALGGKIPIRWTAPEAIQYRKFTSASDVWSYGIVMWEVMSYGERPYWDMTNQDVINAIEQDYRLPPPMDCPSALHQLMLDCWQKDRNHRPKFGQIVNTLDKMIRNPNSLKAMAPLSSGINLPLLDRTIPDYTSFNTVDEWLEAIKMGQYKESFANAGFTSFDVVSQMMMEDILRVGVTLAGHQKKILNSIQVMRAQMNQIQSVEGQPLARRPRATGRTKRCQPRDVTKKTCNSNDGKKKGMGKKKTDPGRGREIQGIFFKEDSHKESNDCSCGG

[2] = target: T2, Ephrin type-B receptor 3 (Homo sapiens) (UniProt P54753); settings: at 0.1 µM
T2 sequence (whole entry): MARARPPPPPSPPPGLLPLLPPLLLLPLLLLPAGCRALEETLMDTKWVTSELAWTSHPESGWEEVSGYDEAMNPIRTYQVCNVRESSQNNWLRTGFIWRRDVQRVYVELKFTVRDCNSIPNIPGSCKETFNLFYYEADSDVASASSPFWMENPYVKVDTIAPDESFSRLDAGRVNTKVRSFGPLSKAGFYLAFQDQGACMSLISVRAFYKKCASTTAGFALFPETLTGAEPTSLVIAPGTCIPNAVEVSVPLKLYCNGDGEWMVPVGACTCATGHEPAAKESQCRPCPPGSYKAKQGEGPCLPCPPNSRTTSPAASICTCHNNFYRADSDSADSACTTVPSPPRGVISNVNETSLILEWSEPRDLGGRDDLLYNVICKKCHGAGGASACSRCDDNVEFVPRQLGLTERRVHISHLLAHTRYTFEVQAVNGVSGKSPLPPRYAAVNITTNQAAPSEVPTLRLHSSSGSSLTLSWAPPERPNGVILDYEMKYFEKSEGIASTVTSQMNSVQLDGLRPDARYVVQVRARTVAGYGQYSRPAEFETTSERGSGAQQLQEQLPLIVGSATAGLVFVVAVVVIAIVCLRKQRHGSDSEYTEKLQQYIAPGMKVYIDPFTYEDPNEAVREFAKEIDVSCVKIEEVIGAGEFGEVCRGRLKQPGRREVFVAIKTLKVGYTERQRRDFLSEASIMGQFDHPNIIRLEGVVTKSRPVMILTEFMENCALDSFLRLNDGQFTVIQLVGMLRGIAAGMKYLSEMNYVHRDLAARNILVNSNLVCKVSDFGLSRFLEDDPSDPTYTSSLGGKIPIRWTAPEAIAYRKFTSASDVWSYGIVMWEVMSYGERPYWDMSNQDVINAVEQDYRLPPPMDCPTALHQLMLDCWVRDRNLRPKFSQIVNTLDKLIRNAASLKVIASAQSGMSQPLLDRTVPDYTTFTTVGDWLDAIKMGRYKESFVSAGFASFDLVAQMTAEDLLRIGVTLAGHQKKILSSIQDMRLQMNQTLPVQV

[3] = target: T2, Ephrin type-B receptor 3 (Homo sapiens); settings: at 1 µM
[4] = target: T3, Ephrin type-B receptor 4 (Homo sapiens) (UniProt P54760); settings: at 0.1 µM
T3 sequence (whole entry): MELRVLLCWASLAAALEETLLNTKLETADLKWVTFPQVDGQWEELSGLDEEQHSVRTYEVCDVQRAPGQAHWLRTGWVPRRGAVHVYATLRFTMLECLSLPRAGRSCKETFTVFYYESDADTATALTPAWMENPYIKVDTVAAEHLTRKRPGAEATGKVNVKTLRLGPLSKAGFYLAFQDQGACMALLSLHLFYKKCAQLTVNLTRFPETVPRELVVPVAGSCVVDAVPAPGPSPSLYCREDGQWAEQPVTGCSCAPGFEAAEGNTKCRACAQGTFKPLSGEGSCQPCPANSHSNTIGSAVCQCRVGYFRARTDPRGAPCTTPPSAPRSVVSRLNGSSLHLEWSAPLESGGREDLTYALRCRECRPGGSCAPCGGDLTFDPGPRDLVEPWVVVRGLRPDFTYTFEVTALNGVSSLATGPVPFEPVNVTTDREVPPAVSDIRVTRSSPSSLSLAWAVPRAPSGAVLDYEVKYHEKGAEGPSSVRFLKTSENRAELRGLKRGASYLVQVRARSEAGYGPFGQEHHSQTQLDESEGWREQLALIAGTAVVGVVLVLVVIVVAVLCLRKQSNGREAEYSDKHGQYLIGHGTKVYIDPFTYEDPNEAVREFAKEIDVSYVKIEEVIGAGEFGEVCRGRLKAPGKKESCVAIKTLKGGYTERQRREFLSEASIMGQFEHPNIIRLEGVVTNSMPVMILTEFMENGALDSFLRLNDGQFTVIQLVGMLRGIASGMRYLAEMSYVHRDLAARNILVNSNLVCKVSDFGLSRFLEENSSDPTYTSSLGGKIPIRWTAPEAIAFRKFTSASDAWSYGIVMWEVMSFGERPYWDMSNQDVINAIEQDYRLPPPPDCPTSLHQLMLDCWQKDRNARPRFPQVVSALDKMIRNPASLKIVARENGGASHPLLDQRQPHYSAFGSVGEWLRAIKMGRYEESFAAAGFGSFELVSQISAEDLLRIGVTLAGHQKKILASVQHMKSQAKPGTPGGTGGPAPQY

[5] = target: T3, Ephrin type-B receptor 4 (Homo sapiens); settings: at 1 µM
[6] = target: Receptor tyrosine-protein kinase erbB-2 (Homo sapiens) (UniProt P04626); settings: at 0.1 µM
[7] = target: Receptor tyrosine-protein kinase erbB-2 (Homo sapiens) (UniProt P04626); settings: at 1 µM
[8] = target: Receptor tyrosine-protein kinase erbB-4 (Homo sapiens) (UniProt Q15303); settings: at 0.1 µM
[9] = target: Receptor tyrosine-protein kinase erbB-4 (Homo sapiens) (UniProt Q15303); settings: at 1 µM
[10] = target: Tyrosine-protein kinase Fer (Homo sapiens) (UniProt P16591); settings: at 0.1 µM
[11] = target: Tyrosine-protein kinase Fer (Homo sapiens) (UniProt P16591); settings: at 1 µM
[12] = target: Tyrosine-protein kinase Fes/Fps (Homo sapiens) (UniProt P07332); settings: at 0.1 µM
[13] = target: Tyrosine-protein kinase Fes/Fps (Homo sapiens) (UniProt P07332); settings: at 1 µM
[14] = target: Fibroblast growth factor receptor 1 (Homo sapiens) (UniProt P11362); settings: at 0.1 µM
[15] = target: Fibroblast growth factor receptor 1 (Homo sapiens) (UniProt P11362); settings: at 1 µM
[16] = target: Fibroblast growth factor receptor 2 (Homo sapiens) (UniProt P21802); settings: at 0.1 µM
[17] = target: Fibroblast growth factor receptor 2 (Homo sapiens) (UniProt P21802); settings: at 1 µM
[18] = target: Fibroblast growth factor receptor 3 (Homo sapiens) (UniProt P22607); settings: at 0.1 µM
[19] = target: Fibroblast growth factor receptor 3 (Homo sapiens) (UniProt P22607); settings: at 1 µM
[20] = target: Fibroblast growth factor receptor 4 (Homo sapiens) (UniProt P22455); settings: at 0.1 µM;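 note: values are mean percent inhibition of FGFR4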
Fibroblast growth factor receptor 4 (Homo sapiens), sequence (P22455 22-802 limits assumed): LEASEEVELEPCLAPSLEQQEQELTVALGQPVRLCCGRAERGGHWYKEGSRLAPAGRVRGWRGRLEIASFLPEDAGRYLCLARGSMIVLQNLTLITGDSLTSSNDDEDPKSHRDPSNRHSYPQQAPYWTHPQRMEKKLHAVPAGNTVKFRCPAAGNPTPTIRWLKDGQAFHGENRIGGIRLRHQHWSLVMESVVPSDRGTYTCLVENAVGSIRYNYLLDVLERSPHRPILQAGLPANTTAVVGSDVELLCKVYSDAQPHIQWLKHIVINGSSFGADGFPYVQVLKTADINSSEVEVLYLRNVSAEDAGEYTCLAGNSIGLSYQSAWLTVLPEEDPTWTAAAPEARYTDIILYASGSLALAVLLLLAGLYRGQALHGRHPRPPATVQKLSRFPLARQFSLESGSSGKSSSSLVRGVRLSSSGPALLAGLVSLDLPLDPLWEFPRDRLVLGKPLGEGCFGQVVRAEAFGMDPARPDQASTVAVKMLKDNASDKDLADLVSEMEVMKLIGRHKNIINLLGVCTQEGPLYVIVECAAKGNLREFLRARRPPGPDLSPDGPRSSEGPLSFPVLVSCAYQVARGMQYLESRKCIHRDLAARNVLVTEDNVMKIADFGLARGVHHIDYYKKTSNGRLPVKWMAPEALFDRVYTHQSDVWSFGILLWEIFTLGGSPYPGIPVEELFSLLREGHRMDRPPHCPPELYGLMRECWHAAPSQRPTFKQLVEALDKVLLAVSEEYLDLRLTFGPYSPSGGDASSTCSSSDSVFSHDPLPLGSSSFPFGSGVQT

Receptor tyrosine-protein kinase erbB-2 (Homo sapiens), sequence (P04626 whole entry): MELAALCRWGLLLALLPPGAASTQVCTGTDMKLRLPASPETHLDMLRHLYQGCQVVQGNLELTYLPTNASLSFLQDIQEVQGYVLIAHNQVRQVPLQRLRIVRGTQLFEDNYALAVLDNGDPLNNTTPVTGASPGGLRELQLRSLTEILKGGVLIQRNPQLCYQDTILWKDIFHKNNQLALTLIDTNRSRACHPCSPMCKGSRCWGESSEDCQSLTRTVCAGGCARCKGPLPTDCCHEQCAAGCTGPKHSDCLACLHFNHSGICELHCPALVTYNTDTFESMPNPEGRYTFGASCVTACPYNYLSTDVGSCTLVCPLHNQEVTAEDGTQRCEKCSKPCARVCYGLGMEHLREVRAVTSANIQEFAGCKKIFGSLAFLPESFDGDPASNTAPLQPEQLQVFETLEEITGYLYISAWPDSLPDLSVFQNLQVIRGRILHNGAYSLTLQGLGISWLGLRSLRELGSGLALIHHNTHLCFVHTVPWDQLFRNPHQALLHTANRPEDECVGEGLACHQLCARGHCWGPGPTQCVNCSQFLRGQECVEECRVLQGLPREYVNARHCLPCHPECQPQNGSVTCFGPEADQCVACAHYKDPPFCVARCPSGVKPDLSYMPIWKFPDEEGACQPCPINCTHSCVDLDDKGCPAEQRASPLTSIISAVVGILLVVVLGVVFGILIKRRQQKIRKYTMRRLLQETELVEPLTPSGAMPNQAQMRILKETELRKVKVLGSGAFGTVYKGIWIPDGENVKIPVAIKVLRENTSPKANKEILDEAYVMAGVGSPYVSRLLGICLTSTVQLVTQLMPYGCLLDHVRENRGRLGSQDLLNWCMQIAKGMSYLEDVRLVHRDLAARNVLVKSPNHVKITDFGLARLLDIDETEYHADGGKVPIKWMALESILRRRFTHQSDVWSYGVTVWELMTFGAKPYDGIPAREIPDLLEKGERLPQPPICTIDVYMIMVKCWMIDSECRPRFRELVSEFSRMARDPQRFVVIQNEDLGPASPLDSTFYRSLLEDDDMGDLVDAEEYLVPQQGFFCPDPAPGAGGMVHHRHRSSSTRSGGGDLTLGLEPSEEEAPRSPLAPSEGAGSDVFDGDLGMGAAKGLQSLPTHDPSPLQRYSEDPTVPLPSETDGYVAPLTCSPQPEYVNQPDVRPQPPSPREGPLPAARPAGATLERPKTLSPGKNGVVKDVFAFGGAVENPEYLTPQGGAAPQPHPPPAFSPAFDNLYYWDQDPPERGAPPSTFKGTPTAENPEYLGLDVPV
Fibroblast growth factor receptor 1 (Homo sapiens), sequence (P11362 22-822 limits assumed): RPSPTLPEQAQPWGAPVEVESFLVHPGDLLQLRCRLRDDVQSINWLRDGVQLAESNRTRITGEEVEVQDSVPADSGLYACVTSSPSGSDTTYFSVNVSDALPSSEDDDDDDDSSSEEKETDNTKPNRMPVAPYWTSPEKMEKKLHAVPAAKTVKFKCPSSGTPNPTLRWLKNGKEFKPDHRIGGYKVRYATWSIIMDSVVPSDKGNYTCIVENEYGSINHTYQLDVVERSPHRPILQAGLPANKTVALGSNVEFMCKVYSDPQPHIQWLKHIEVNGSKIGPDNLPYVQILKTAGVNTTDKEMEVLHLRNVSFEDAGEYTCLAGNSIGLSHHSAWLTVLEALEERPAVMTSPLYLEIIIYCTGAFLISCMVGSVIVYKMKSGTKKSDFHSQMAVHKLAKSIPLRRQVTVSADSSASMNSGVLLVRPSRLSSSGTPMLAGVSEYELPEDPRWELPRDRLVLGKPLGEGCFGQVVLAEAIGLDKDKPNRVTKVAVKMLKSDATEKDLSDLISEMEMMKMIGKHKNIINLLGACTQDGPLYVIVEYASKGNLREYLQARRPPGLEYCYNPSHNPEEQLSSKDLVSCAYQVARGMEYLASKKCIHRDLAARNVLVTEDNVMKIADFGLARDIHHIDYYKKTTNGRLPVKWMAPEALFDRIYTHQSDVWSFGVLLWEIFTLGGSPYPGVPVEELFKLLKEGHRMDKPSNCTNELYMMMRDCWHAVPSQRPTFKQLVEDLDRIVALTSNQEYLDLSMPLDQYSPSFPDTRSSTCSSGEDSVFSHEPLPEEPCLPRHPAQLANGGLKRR
Tyrosine-protein kinase Fer (Homo sapiens), sequence (P16591 whole entry, looked up): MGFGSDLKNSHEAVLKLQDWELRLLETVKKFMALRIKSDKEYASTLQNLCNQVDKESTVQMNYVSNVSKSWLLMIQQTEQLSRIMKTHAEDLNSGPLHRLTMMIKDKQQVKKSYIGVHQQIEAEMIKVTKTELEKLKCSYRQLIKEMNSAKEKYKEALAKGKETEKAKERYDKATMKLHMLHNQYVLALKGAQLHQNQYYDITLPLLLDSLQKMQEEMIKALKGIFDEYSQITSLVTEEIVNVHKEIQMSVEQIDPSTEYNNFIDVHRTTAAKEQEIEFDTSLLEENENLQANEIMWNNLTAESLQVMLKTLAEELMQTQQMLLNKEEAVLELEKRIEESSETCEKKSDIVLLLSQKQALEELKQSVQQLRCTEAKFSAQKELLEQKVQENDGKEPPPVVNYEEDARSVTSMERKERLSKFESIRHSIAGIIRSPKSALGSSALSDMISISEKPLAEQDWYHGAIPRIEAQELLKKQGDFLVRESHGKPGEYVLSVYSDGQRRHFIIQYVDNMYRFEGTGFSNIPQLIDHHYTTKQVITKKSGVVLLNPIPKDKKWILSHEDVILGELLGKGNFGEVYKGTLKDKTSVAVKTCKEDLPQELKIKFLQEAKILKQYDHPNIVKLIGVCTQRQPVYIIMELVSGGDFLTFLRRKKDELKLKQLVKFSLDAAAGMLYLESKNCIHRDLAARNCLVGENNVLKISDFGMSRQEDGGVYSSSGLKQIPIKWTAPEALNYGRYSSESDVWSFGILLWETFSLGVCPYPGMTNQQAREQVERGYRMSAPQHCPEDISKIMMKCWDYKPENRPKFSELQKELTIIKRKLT
Tyrosine-protein kinase Fes/Fps (Homo sapiens), sequence (P07332 whole entry): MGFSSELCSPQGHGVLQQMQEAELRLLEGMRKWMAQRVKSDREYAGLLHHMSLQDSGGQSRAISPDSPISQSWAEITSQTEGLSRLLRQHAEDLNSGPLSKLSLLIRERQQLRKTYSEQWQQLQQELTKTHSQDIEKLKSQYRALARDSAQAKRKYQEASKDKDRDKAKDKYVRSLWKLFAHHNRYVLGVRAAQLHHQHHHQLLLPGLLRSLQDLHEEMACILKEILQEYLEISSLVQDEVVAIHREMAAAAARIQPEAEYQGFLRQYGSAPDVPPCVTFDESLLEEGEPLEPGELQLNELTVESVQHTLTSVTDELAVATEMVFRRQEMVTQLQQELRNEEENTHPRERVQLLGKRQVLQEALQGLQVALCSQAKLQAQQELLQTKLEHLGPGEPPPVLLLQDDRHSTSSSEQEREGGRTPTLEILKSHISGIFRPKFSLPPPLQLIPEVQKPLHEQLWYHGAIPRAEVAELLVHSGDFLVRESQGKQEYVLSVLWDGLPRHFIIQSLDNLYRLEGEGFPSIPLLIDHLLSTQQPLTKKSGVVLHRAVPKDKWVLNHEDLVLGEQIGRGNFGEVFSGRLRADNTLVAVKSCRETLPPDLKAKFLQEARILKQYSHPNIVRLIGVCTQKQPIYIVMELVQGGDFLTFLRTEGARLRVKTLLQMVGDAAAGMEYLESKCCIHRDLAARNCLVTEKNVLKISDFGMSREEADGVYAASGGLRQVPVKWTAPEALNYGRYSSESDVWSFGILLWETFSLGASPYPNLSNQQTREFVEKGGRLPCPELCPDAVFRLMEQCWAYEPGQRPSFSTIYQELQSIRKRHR

Compound | inhibition [1] | inhibition [2] | inhibition [3] | inhibition [4] | inhibition [5] | inhibition [6] | inhibition [7] | inhibition [8] | inhibition [9] | inhibition [10] | inhibition [11] | inhibition [12] | inhibition [13] | inhibition [14] | inhibition [15] | inhibition [16] | inhibition [17] | inhibition [18] | inhibition [19] | inhibition [20]
C[C@@H](Oc1cc(-n2cnc3ccc(OCC4CCN(C)CC4)cc32)sc1C(N)=O)c1ccccc1Cl | 8.25% | 2.8% | 6.12% | 5.24% | 3.86% | 41.4% | 4.61% | 9.63% | 13.1% | 1.28% | 7.17% | 4.96% | 7.97% | 5.32% | 14% | 9.46% | 12.5% | 11.2% | 8.71% | 3.93%
O=C(Nc1ccc(Oc2ccc3[nH]c(NC(=O)c4ccccc4)nc3c2)cc1)Nc1cc(C(F)(F)F)ccc1F | 61.8% | 5.05% | 8.33% | 3.63% | 27.5% | 2.77% | 4.41% | 6.9% | 9.12% | 1.59% | 7.9% | 2.28% | 2.49% | 2.35% | 6.8% | 2.19% | 18.8% | 7.91% | 6.31% | -0.39%
CN(C)CCOc1ccc(-c2cc(-c3ccc4c(c3)CCC4=NO)c(-c3ccncc3)o2)cc1 | 6.81% | -0.49% | 5.63% | 0.06% | 1.37% | 3.66% | 5.12% | 1.69% | 13% | -1.17% | -0.96% | 0.22% | -1.71% | -4.37% | -0.28% | -2.17% | -0.7% | -1.69% | -0.19% | 1.99%
NC(=O)Cc1ccccc1Oc1nccc(-c2c(-c3ccc(F)cc3)ncn2C2CCNCC2)n1 | 6.53% | 3.13% | 4.05% | 0.65% | 2.09% | 2.21% | -1.85% | 12.1% | 17.1% | 6.39% | 4.36% | 1.68% | 2.12% | 5.6% | 3.15% | 1.69% | 5.26% | 3.66% | 3.8% | 0.37%
CN1CCN(CCCNc2nc3ccc(Oc4ccc(NC(=O)Nc5cc(C(F)(F)F)ccc5F)cc4)cc3[nH]2)CC1 | 58.8% | -3.09% | -6.41% | -1.44% | 16.4% | -2.7% | -2.07% | 3.38% | 2.56% | 3.88% | 3.71% | 1.57% | 1.53% | -4.14% | 0.63% | -1.49% | 1.51% | -0.95% | -0.55% | -2.64%
COc1ccc2cc(-c3c(-c4ccncc4)nc(-c4ccc(S(C)(=O)=O)cc4C)n3C)ccc2c1 | 12.5% | 7.13% | 10.9% | 4.32% | 14.2% | 5.67% | 8.01% | 15% | 44.4% | 3.19% | 6.59% | 3.14% | 3.35% | 2.35% | 6.54% | 3.92% | 6.16% | 4.02% | 6.07% | -7.02%
